According to PubChem BioAssay (Tox21):
Several values for one entry are separate records, joined by “and”; a condition that tells them apart may be missing. Identical values can stand only once. Inconclusive results are not listed. Activity calls are given as the source filed them. The call rests on the fitted dose curve; in most records, active means well fitted curve in the direction sought with a large enough effect in the repeat runs; inconclusive means weak or mixed curves; inactive means no such curve, though single readings can be large; an effect the other way counts as inactive or inconclusive.

Key:
[1] = qHTS RealTime-Glo MT Cell Viability Assay in HepG2 cells - 8 hour (AID 1224873); further: nearly all actives have a fitted effect of over 55% in size
How it was run: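 Real-time viability: cells seeded at 600 per well together with NanoLuc and cell-permeant prosubstrate, compounds added after 5 h incubation. Luminescence tracked at 0, 8, 16, 24, 32 and 40 h of exposure.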

[2] = qHTS RealTime-Glo MT Cell Viability Assay in HEK293 cells - 40 hour (AID 1224874); details: RealTime-Glo luminescence; max response: stronger effect = lower value; further: nearly all actives have a fitted effect of over 50% in size; further: potency means the concentration at half of the fitted maximal effect
How it was run: (§1)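 Measured as luminescence from the same continuously cultured HEK293 wells at successive time points (0, 8, 16, 24, 32, 40 h) after compound addition. Reagent present from seeding; dosing at 5 h; incubation 37 C.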

[3] = A CellTox Green Cytotoxicity Assay to monitor cytotoxicity in HEK293 cells - 24 hour (AID 1224875); further: series mostly up to about 77 µM; nearly all actives have a fitted effect of over 45% in size
How it was run: (§2)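 Homogeneous no-lysis format: HEK293 cell suspension mixed with CellTox Green reagent, seeded, incubated 5 h at 37 C/5% CO2, then dosed by pintool with compound in DMSO.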

[4] = A CellTox Green Cytotoxicity Assay to monitor cytotoxicity in HepG2 cells - 16 hour (AID 1224876); further: nearly all actives have a fitted effect of over 45% in size
How it was run: (§3)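 Fluorescent DNA-binding dye, 600 HepG2 cells/well, 5 h preincubation then compound in DMSO; same plates read at 0–40 h, 37 C.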

[5] = A CellTox Green Cytotoxicity Assay to monitor cytotoxicity in HEK293 cells - 32 hour (AID 1224881); further: nearly all actives have a fitted effect of over 40% in size
How it was run: as §2

[6] = A CellTox Green Cytotoxicity Assay to monitor cytotoxicity in HepG2 cells - 0 hour (AID 1224882); further: nearly all actives have a fitted effect of over 35% in size
How it was run: as §3

[7] = A CellTox Green Cytotoxicity Assay to monitor cytotoxicity in HEK293 cells - 8 hour (AID 1224884); further: nearly all actives have a fitted effect of over 35% in size
How it was run: as §2

[8] = qHTS RealTime-Glo MT Cell Viability Assay in HepG2 cells - 16 hour (AID 1224885); further: nearly all actives have a fitted effect of over 50% in size
How it was run: (§4)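 Viability was tracked continuously by NanoLuc luminescence from prosubstrate reduced by living HepG2 cells, at successive time points over 40 h of compound exposure. Cells with reagent were preincubated 5 h at 37 °C before compound addition.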

[9] = qHTS RealTime-Glo MT Cell Viability Assay in HEK293 cells - 24 hour (AID 1224886); further: nearly all actives have a fitted effect of over 50% in size; further: potency means the concentration at half of the fitted maximal effect
How it was run: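 Viability tracked continuously by luminescence as live cells reduce a prosubstrate for NanoLuc; HEK293 cells preincubated 5 h, compound-treated at 37 C, and read at 0, 8, 16, 24, 32 and 40 h.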

[10] = qHTS RealTime-Glo MT Cell Viability Assay in HEK293 cells - 8 hour (AID 1224887); further: top concentration of the series differs between compounds; nearly all actives have a fitted effect of over 50% in size
How it was run: as §1

[11] = A CellTox Green Cytotoxicity Assay to monitor cytotoxicity in HEK293 cells - 16 hour (AID 1224888); further: nearly all actives have a fitted effect of over 35% in size
How it was run: as §2

[12] = A CellTox Green Cytotoxicity Assay to monitor cytotoxicity in HepG2 cells - 8 hour (AID 1224890); further: nearly all actives have a fitted effect of over 45% in size
How it was run: as §3

[13] = qHTS assay to identify small molecule antagonists of the estrogen receptor alpha (ER-alpha) signaling pathway using the BG1 cell line in the presence of 0.1 nM 17-beta-estradiol - cell viability counter screen (AID 1259241); further: nearly all actives have a fitted effect of over 40% in size
How it was run: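 Cells were plated and left 24 hr, compounds in DMSO were pinned in, 17beta-estradiol was added to 0.1 nM final, and after 22 hr CellTiter-Fluor reagent was added for 30 min before fluorescence was read.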

[14] = qHTS assay to identify small molecule antagonists of the androgen receptor (AR) signaling pathway using the MDA cell line in the presence of 0.5 nM R1881 - cell viability counter screen (AID 1259242); further: nearly all actives have a fitted effect of over 45% in size
How it was run: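 Human breast carcinoma MDA-kb2 cells, cultured without CO2, receive compounds alongside 0.5 nM (final) R1881 agonist. After 16 hr at 37C, viability is taken as live-cell protease signal.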

[15] = qHTS RealTime-Glo MT Cell Viability Assay in HepG2 cells - 32 hour (AID 1224877); further: nearly all actives have a fitted effect of over 55% in size
How it was run: as §4

[16] = A CellTox Green Cytotoxicity Assay to monitor cytotoxicity in HepG2 cells - 24 hour (AID 1224878); further: nearly all actives have a fitted effect of over 45% in size
How it was run: as §3

[17] = A CellTox Green Cytotoxicity Assay to monitor cytotoxicity in HepG2 cells - 40 hour (AID 1224879); further: nearly all actives have a fitted effect of over 40% in size; further: potency means the concentration at half of the fitted maximal effect
How it was run: as §3

[18] = qHTS RealTime-Glo MT Cell Viability Assay in HEK293 cells - 0 hour (AID 1224880)
How it was run: as §1

[19] = A CellTox Green Cytotoxicity Assay to monitor cytotoxicity in HepG2 cells - 32 hour (AID 1224883); further: nearly all actives have a fitted effect of over 50% in size; further: potency means the concentration at half of the fitted maximal effect
How it was run: as §3

[20] = qHTS RealTime-Glo MT Cell Viability Assay in HepG2 cells - 0 hour (AID 1224889); further: nearly all actives have a fitted effect of over 50% in size
How it was run: as §4
On the % scale 0 is the no-effect control and ±100 the full control effect.

CN1CCN2c3ccccc3Cc3ccccc3C2C1 (centres undefined)
inactive: Potency [1] | max response [2] -5.98% | Potency [3] | Potency [4] | Potency [5] | Potency [6] | Potency [7] | Potency [8] | Potency [9] | Potency [10] | Potency [11] | Potency [12] | Potency [13] | Potency [14]

O=C(/C=C/c1ccc(O)c(O)c1)O[C@@H](C(=O)O)[C@@H](OC(=O)/C=C/c1ccc(O)c(O)c1)C(=O)O
inactive: Potency [1] | Potency [3] | Potency [4] | Potency [15] | Potency [16] | Potency [17] | Potency [18] | Potency [5] | Potency [6] | Potency [19] | Potency [7] | Potency [8] | Potency [9] | Potency [10] | Potency [11] | Potency [20] | Potency [12] | Potency [13] | Potency [14]

CCCCCCCCCCC[C@@H](C[C@@H]1OC(=O)[C@H]1CCCCCC)OC(=O)[C@H](CC(C)C)NC=O
inactive: Potency [1] | Potency [3] | Potency [4] | Potency [16] | Potency [18] | Potency [6] | Potency [7] | Potency [11] | Potency [20] | Potency [12] | Potency [13] | Potency [14]
active: Potency [2] 6.74 µM | Potency [17] 19 µM | Potency [19] 16.9 µM | Potency [9] 8.49 µM

c1ccsc1
inactive: Potency [1] | max response [2] -2.24% | Potency [3] | Potency [4] | Potency [18] | Potency [5] | Potency [6] | Potency [19] | Potency [7] | Potency [8] | Potency [10] | Potency [11] | Potency [20] | Potency [13] | Potency [14]

COc1ccc(-c2coc3cc(O)ccc3c2=O)cc1
inactive: Potency [1] | Potency [3] | Potency [4] | Potency [15] | Potency [16] | Potency [17] | Potency [18] | Potency [5] | Potency [6] | Potency [19] | Potency [7] | Potency [8] | Potency [9] | Potency [10] | Potency [20] | Potency [12] | Potency [13]

Cc1cc(=O)oc2cc(O)cc(O)c12
inactive: Potency [1] | max response [2] -8.17% | Potency [4] | Potency [15] | Potency [16] | Potency [17] | Potency [18] | Potency [6] | Potency [19] | Potency [7] | Potency [9] | Potency [10] | Potency [20] | Potency [12] | Potency [13] | Potency [14]

COc1cccc(OC)c1C(=O)O
inactive: Potency [1] | max response [2] 0.328% | Potency [4] | Potency [15] | Potency [16] | Potency [17] | Potency [18] | Potency [6] | Potency [19] | Potency [7] | Potency [8] | Potency [9] | Potency [10] | Potency [12] | Potency [13] | Potency [14]

S=C([S-])NCCNC(=S)[S-].S=C([S-])NCCNC(=S)[S-].[Mn+2].[Zn+2]
inactive: Potency [1] | Potency [3] | Potency [4] | Potency [15] | Potency [16] | Potency [17] | Potency [18] | Potency [5] | Potency [6] | Potency [19] | Potency [7] | Potency [8] | Potency [10] | Potency [11] | Potency [12] | Potency [13] | Potency [14]

CCN(CCN)c1cccc(C)c1
inactive: Potency [1] | max response [2] -16.9% and 1.24% | Potency [3] | Potency [4] | Potency [16] | Potency [17] | Potency [18] | Potency [5] | Potency [6] | Potency [19] | Potency [8] | Potency [9] | Potency [10] | Potency [11] | Potency [12] | Potency [13] | Potency [14]

CCC(C)[O-].CCC(C)[O-].CCOC(=O)/C=C(/C)[O-].[Al+3]
inactive: Potency [1] | max response [2] 0.788% | Potency [3] | Potency [4] | Potency [16] | Potency [18] | Potency [5] | Potency [6] | Potency [19] | Potency [7] | Potency [9] | Potency [10] | Potency [11] | Potency [12] | Potency [13]

CCOC(=O)NNc1ccc(N(CC)CC(C)O)nn1 (centres undefined)
inactive: Potency [1] | max response [2] 7.18% | Potency [3] | Potency [4] | Potency [16] | Potency [17] | Potency [18] | Potency [5] | Potency [6] | Potency [19] | Potency [7] | Potency [9] | Potency [10] | Potency [11] | Potency [12] | Potency [13] | Potency [14]
